# Data reported in PubChem BioAssay (NCI).
# This is part of a sample that, as a whole, favours compounds with a hit. Of some 83,000 tested, about 20% had one in any assay.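 96-well plates, one dose, 48 hours. Percent growth reported; active if below 10.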 Values without a mark were called inactive. Active and inactive are the calls of the source.
# Test system: HL-60(TB) leukemia
# Assay: NCI-60 one-dose screen, 48 h (100 = growth as untreated, 0 = no growth, -100 = all killed)
# Details: 10 µM unless noted
row,Structure (SMILES),growth
1,COc1ccc(-c2nc(-c3nc4ccc(OC)cc4[nH]3)c3ccccn23)cc1,52.1%
2,Brc1ccc2[nH]cc(-c3nc(-c4c[nH]c5ncccc45)cs3)c2c1,32.7%
3,CCCCCC/C=N/Nc1ccc([N+](=O)[O-])cn1,62.5%
4,Nc1c(C(=O)Nc2ccncc2)sc2nc3c(cc12)CCCCC3,55.5%
5,CC(=O)N(C(C)=O)c1ccc(C)cc1,92.9%
6,CN1CCN(c2ccc3c(c2)nc(NNC(=O)c2cnccn2)c2cccn23)CC1,-9.26% (active)
7,N=C(N)c1ccc(-c2ccc(-c3cc(Cl)cc(Cl)c3)s2)s1,-67.9% (active)
8,Nc1nc2ccccc2c2c(=O)c3cccc(Cl)c3sc12,93.7%
9,CCN(C(=O)c1cc2ncccc2[nH]1)[C@H]1CCC[C@@H](NCc2cccc(F)c2)C1,130%
10,CNc1nc(NC2CCCC2)nc(Sc2ccc(OC)cc2)n1,2% [100 µM] (active)
11,O=[N+]([O-])c1ccc(-c2cc3c(Nc4ccc(Sc5nc6ccccc6s5)c(Cl)c4)ncnc3s2)cc1,21.6%
12,COC1CC(C)C(OC)c2cc(O)cc(c2O)NC(=O)/C(C)=C/C=C\C(C)C(OC(N)=O)/C(C)=C\C(C)C1OC (centres undefined),-51.6% (active)
13,Cc1nc(Nc2ccc(NC(=S)Nc3ccccc3)cc2)c2ccccc2n1,86.4%
14,COc1ccc2c(c1)C(=O)c1c-2c(OCCCN(C)C)nc2cc(Br)ccc12,98.4%
15,CCCCCCCCCCCCOC(=N)N(C)C,91.9%
16,COc1ccc(/C=C(/C(=O)c2ccc(Cl)cc2)C(=O)C(F)(F)F)cc1,106%
17,N#Cc1c(N)nc(NCCO)nc1-c1ccc(F)cc1,93.6%

row,Structure (SMILES),growth
1,c1ccc2cc(Cn3c(-c4ccc5ccccc5c4)[n+](Cc4ccc5ccccc5c4)c4ccccc43)ccc2c1,-45.9% (active)
2,c1ccc(-c2nc(N3CCOCC3)c3c4c(sc3n2)CCCCC4)nc1,79.2%
3,COc1cc2nccc(Oc3ccc(NC(=O)C4(C(=O)Nc5ccc(F)cc5)CC4)cc3)c2cc1OC(=O)c1ccc(N)cc1,-43.9% (active)
4,O=C(Nc1ccc(Cl)cc1)c1cc(NCc2cc(O)ccc2O)ccc1O,0.347% (active)
5,C=C(C)[C@@H]1CC[C@]2(C)[C@H](CC=C3[C@@H]4CC(C)(C)CC[C@]4(CO)CC[C@]32C)[C@@]1(C)CCCN,-68.9% (active)
6,N=C(N)c1ccc(-c2ccc(-c3ccc(Cl)cc3Cl)s2)nc1,-35.7% (active)
7,CCCN(CCC)CC(O)COc1ccccc1C(=O)Nc1ccccc1 (centres undefined),17.3%
8,Cc1cc[n+](CCCC[n+]2ccc(C)cc2)cc1,94.5%
9,CCC(C)[C@H](NC(C)=O)C(=O)N[C@@H](CCCNC(=N)N)C(=O)N[C@@H](CCCCN)C(=O)N[C@@H](CC1CCC(O)CC1)C(=O)NC(C(=O)N[C@@H](CCSC)C(=O)N[C@@H](CCCNC(=N)N)C(=O)N[C@@]1(C)CCC/C=C\CCC[C@@](C)(C(=O)NC(C(=O)N[C@@H](CCC(=O)O)C(=O)N[C@@H](CC(C)C)C(=O)N[C@H](C(=O)N[C@@H](CCC(=O)O)C(N)=O)C(C)C)[C@@H](C)O)NC(=O)[C@H](CCC(N)=O)NC(=O)[C@H](CC(C)C)NC(=O)[C@H](CC(C)C)NC1=O)[C@@H](C)O (some centres undefined),97.3%
10,O=C(Nc1ccccc1)c1cc(Cl)ccc1O,29.6%
11,Cc1cc(Br)c2nsnc2c1[N+](=O)[O-],37.7%
12,Cc1cc(NC(=O)Nc2cccc3ccccc23)no1,99.5%
13,COc1ccc(C(=O)C(C)Br)cc1OC (centres undefined),96.7%
14,C=C(C)[C@@H]1CC[C@]2(C#N)CC[C@]3(C)[C@H](CC[C@@H]4[C@@]5(C)CCCNC(C)(C)[C@@H]5CC[C@]43C)[C@@H]12,83.9%
15,COc1ccc2ncccc2c1Cc1c(OC)ccc2ncccc12,42.3%
16,c1ccc(C(=NNc2nc3ccccc3o2)c2ccccn2)nc1,-11.8% (active)
17,C[C@@H]1O[C@@H](O[C@H]2[C@@H](OC(=O)[C@]34CCC(C)(C)C[C@H]3C3=CC[C@@H]5[C@@]6(C)C[C@H](O)[C@H](O[C@@H]7O[C@H](CO)[C@@H](O)[C@H](O)[C@H]7O)[C@@](C)(CO)[C@@H]6CC[C@@]5(C)[C@]3(C)C[C@H]4O)OC[C@@H](O)[C@@H]2O)[C@H](O)[C@H](O[C@@H]2OC[C@@H](O)[C@H](O[C@@H]3OC[C@](O)(CO)[C@H]3O[C@@H]3OC[C@@H](O)[C@H](O)[C@H]3O)[C@H]2O)[C@H]1O[C@@H]1OC[C@](O)(CO)[C@H]1O,21.4%
